Data published in PubChem BioAssay (Tox21).
Values joined by “and” are separate entries in the source; they are usually repeats but may differ in a detail not shown here. Equal entries are not always repeated. Inconclusive results are not listed. Active and inactive are the calls of the source. Unless noted, calls come from the whole dose curve; as a rule, active = well fitted curve in the direction sought with a large enough effect in the repeat runs; inconclusive = weak or mixed curves; inactive = no such curve, though single readings can be large; an effect the other way counts as inactive or inconclusive.

Tests used:
[1] = qHTS assay to identify small molecule antagonists of the thyroid receptor (TR) signaling pathway - cell viability counter screen (AID 743064); note: nearly all actives have a fitted effect of over 50% in size; note: potency is the fitted concentration of half-maximal effect
Method in brief: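 GH3.TRE-Luc rat pituitary cells carrying a TRE-luciferase reporter were treated with compound plus 1 nM T3 (final) for 23.5 h at 37 °C. Viability was then read in the same wells by CellTiter-Fluor fluorescence after a further 30 min.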

[2] = qHTS assay to identify small molecule antagonists of the thyroid receptor (TR) signaling pathway (AID 743065); note: nearly all actives have a fitted effect of over 55% in size; note: potency is the fitted concentration of half-maximal effect
Method in brief: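 GH3.TRE-Luc rat pituitary cells carrying two TR response elements driving luciferase were plated for 4 h, given compound plus 1 nM T3 (final), and incubated 23.5 h at 37 C. ONE-Glo luminescence measured reporter inhibition; CellTiter-Fluor fluorescence tracked cytotoxicity.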

[3] = tested on: thyroid hormone receptor (rat, GH3 cells); assay: qHTS assay to identify small molecule agonists of the thyroid receptor (TR) signaling pathway (AID 743066; calls by dose curve)
[4] = target: Estrogen receptor (Homo sapiens) (UniProt P03372); assay: qHTS assay to identify small molecule antagonists of the estrogen receptor alpha (ER-alpha) signaling pathway (AID 743069; active = well fitted curve in the direction sought with a large enough effect in the signal ratio in the repeat runs, not every such curve was filed as active; the % refers to the signal ratio; note: potency is the fitted concentration of half-maximal effect)
Method in brief: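 A 17beta-estradiol challenge was applied right after compound transfer to ER-alpha-UAS-bla HEK293 cells previously kept in charcoal-stripped serum. Plates stood 18 hr at 37C and 5% CO2; fluorescence was read following 2 hr FRET substrate loading at room temperature.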

[5] = qHTS assay to identify small molecule antagonists of the estrogen receptor alpha (ER-alpha) signaling pathway - cell viability counter screen (AID 743074; calls by dose curve;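 note: HEK293 cells carrying ER-alpha-UAS-bla reporter stimulated with 17beta-estradiol; nearly all actives have a fitted effect of over 45% in size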)
[6] = target: Estrogen receptor (Homo sapiens) (UniProt P03372); assay: qHTS assay to identify small molecule agonists of the estrogen receptor alpha (ER-alpha) signaling pathway (AID 743075; calls by dose curve;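 note: HEK293 GripTite cells with ER-alpha and UAS-driven beta-lactamase reporter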)
[7] = target: Estrogen receptor (Homo sapiens) (UniProt P03372); assay: qHTS assay to identify small molecule agonists of the estrogen receptor alpha (ER-alpha) signaling pathway using the BG1 cell line (AID 743079); note: nearly all actives have a fitted effect of over 20% in size; note: potency is the fitted concentration of half-maximal effect
[8] = qHTS assay to identify small molecule antagonists of the estrogen receptor alpha (ER-alpha) signaling pathway using the BG1 cell line (AID 743080; calls by dose curve;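 note: BG1 cells stimulated with 17beta-estradiol alongside compound; nearly all actives have a fitted effect of over 25% in size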; note: potency is the fitted concentration of half-maximal effect)
Method in brief: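 Readout is ONE-Glo luminescence, taken 30 min at room temperature after reagent addition, preceded by a CellTiter-Fluor viability read; BG1-Luc-4E2 cells had received compound and 17beta-estradiol for 21.5 h at 37 C.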

[9] = target: Aromatase (Homo sapiens) (UniProt P11511); assay: qHTS assay to identify aromatase inhibitors (AID 743083); note: nearly all actives have a fitted effect of over 55% in size; note: potency is the fitted concentration of half-maximal effect
[10] = qHTS assay to identify aromatase inhibitors - cell viability counter screen (AID 743084);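 note: cells stimulated with testosterone during compound exposure; nearly all actives have a fitted effect of over 55% in size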; note: potency is the fitted concentration of half-maximal effect
[11] = target: Aryl hydrocarbon receptor (Homo sapiens) (UniProt P35869); assay: qHTS assay to identify small molecule that activate the aryl hydrocarbon receptor (AhR) signaling pathway (AID 743085); note: nearly all actives have a fitted effect of over 15% in size; note: potency is the fitted concentration of half-maximal effect;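 for activation: HG2L7.5c1 human HepG2 liver cells with stably integrated DRE-driven firefly reporter; series mostly up to about 70 µM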
Method in brief: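 HepG2 cells (HG2L7.5c1) stably carrying a firefly luciferase reporter driven by 20 dioxin responsive elements were exposed to compound for 24 h at 37C after a 5 h settling period; luminescence rise (ONE-Glo) indicated activation.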

[12] = qHTS assay to identify small molecule that activate the aryl hydrocarbon receptor (AhR) signaling pathway - cell viability counter screen (AID 743086); note: nearly all actives have a fitted effect of over 45% in size; note: potency is the fitted concentration of half-maximal effect
Method in brief: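 HepG2-AhR-luc (HG2L7.5c1) cells, 4000/well, were preincubated 5 h at 37C, exposed to compound in qHTS format for 24 hr at 37C, then given CellTiter-Fluor for 30 min; viability was read as fluorescence in the reporter wells.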

[13] = target: Peroxisome proliferator-activated receptor gamma (Homo sapiens) (UniProt P37231); assay: qHTS assay to identify small molecule agonists of the peroxisome proliferator-activated receptor gamma (PPARg) signaling pathway (AID 743094; active = well fitted activation curve with a large enough effect in the signal ratio in the repeat runs, not every such curve was filed as active; the % refers to the signal ratio; note: potency is the fitted concentration of half-maximal effect)
Method in brief: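 Agonism was assessed in a beta-lactamase reporter system, HEK293H cells with a stably integrated UAS-bla construct under PPARg control; the 17 h treatment at 37C preceded a 1 h room-temperature FRET substrate read.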

[14] = target: Peroxisome proliferator-activated receptor gamma (Homo sapiens) (UniProt P37231); assay: qHTS assay to identify small molecule antagonists of the peroxisome proliferator-activated receptor gamma (PPARg) signaling pathway (AID 743191; calls by dose curve; note: nearly all actives have a fitted effect of over 30% in size; note: potency is the fitted concentration of half-maximal effect)
Method in brief: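 GeneBLAzer PPARg UAS-bla HEK293H cells carrying a UAS-driven beta-lactamase reporter were plated at 3000 cells/well, preincubated 5 h at 37C, then given compound for 17 h at 37C; LiveBLAzer B/G FRET substrate was read after 1 h at room temperature.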

[15] = qHTS assay to identify small molecule antagonists of the peroxisome proliferator-activated receptor gamma (PPARg) signaling pathway - cell viability counter screen (AID 743194); details: Potency: co-treated with 50 nM rosiglitazone; note: nearly all actives have a fitted effect of over 55% in size; note: potency is the fitted concentration of half-maximal effect
Method in brief: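 PPARg-UAS-bla HEK293H cells were plated, rested 5 h at 37 C, then treated with compounds plus rosiglitazone (50 nM final) for 17 h at 37 C; viability was then read by CellTiter-Glo luminescence after 30 min at room temperature.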

[16] = qHTS assay for small molecule agonists of the antioxidant response element (ARE) signaling pathway - cell viability counter screen (AID 743203; calls by dose curve; note: nearly all actives have a fitted effect of over 55% in size; note: potency is the fitted concentration of half-maximal effect)
Method in brief: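 ATP content via CellTiter-Glo luminescence served as the viability measure. Cells: ARE-bla HepG2, 2,000 per well. Exposure: 16 hrs, 37C/5% CO2.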

[17] = qHTS assay for small molecule activators of the heat shock response signaling pathway - cell viability counter screen (AID 743209); note: nearly all actives have a fitted effect of over 50% in size
Method in brief: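 Compounds dissolved in DMSO were added to overnight-plated HSE-bla HeLa cells and left 5 h at 37 C. Cell viability was quantified by luminescence using CellTiter-Glo.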

[18] = qHTS assay for small molecule activators of the heat shock response signaling pathway (AID 743210; active = well fitted activation curve with a large enough effect in the signal ratio in the repeat runs, with a control signal flat, not every such curve was filed as active; the % refers to the signal ratio; note: series mostly up to about 63 µM)
Method in brief: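 Heat shock element–beta-lactamase HeLa reporter cells; qHTS with compounds for 5 h at 37 C; detection by FRET substrate fluorescence after 2.5 h at RT.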

[19] = qHTS assay to identify small molecule antagonists of the estrogen receptor alpha (ER-alpha) signaling pathway using the BG1 cell line - cell viability counter screen (AID 743081);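 note: compound given together with 17beta-estradiol as the ER stimulus; series mostly up to about 70 µM; nearly all actives have a fitted effect of over 45% in size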
[20] = qHTS assay for small molecule agonists of the antioxidant response element (ARE) signaling pathway (AID 743202; active = well fitted activation curve with a large enough effect in the signal ratio in the repeat runs, not every such curve was filed as active; the % refers to the signal ratio; note: potency is the fitted concentration of half-maximal effect)
Method in brief: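 Following a 16 h, 37 C exposure of reporter HepG2 cells (ARE-driven beta-lactamase, 2,000 cells/well) to compounds, FRET substrate was applied for 2 h at room temperature and fluorescence intensity recorded.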

Measured: Potency

Chain of Aromatase (Homo sapiens) (P11511 whole entry, looked up): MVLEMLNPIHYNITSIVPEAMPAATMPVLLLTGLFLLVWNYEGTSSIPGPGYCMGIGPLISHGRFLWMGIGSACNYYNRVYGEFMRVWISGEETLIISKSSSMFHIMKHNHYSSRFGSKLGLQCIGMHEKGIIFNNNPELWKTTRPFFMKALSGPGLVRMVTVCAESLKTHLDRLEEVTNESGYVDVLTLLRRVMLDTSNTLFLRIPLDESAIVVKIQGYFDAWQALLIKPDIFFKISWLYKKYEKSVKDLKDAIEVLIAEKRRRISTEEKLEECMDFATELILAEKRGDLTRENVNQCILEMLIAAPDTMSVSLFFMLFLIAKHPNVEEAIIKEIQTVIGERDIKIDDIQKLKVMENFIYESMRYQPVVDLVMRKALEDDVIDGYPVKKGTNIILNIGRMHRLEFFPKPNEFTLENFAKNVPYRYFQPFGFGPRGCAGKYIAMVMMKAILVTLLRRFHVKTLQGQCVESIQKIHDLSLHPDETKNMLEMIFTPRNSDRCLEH
Chain of Estrogen receptor (Homo sapiens) (P03372 whole entry, looked up): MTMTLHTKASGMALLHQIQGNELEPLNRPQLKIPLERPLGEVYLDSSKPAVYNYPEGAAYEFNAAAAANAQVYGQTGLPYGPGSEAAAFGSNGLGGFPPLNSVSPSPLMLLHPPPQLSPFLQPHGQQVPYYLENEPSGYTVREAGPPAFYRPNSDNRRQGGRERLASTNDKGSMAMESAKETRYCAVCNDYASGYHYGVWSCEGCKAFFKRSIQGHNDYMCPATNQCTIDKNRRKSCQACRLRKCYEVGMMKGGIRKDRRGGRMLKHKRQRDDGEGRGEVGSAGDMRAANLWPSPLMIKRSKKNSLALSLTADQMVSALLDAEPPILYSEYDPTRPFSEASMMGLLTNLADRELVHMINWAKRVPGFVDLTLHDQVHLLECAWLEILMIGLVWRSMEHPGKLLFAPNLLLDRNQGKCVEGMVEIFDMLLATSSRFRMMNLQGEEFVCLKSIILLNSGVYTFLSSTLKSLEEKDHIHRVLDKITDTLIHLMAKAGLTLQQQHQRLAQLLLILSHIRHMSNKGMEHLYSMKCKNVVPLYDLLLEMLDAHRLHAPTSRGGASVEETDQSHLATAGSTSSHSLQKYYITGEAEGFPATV
Chain of Aryl hydrocarbon receptor (Homo sapiens) (P35869 whole entry, looked up): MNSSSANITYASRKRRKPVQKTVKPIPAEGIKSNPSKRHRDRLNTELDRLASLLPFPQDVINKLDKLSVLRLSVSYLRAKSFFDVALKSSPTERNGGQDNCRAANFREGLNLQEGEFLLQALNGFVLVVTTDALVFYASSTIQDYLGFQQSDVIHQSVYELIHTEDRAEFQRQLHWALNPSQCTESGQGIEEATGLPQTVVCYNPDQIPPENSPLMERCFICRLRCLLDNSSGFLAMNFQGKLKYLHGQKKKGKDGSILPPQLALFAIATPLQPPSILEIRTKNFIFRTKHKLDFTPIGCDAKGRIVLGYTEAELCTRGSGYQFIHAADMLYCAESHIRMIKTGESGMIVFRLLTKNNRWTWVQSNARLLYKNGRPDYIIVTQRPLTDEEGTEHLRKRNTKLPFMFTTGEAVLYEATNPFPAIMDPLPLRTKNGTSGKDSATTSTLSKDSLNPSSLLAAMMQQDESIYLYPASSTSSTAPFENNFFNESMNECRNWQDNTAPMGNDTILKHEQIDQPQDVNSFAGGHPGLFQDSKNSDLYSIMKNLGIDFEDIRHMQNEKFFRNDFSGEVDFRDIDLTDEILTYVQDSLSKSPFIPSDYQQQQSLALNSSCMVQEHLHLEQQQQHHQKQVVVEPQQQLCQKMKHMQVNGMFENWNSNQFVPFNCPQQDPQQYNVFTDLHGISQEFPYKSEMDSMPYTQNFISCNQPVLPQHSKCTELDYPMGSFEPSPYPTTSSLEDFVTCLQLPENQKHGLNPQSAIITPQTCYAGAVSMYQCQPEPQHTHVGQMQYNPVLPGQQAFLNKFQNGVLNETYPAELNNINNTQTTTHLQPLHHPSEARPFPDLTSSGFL
Chain of Peroxisome proliferator-activated receptor gamma (Homo sapiens) (P37231 whole entry, looked up): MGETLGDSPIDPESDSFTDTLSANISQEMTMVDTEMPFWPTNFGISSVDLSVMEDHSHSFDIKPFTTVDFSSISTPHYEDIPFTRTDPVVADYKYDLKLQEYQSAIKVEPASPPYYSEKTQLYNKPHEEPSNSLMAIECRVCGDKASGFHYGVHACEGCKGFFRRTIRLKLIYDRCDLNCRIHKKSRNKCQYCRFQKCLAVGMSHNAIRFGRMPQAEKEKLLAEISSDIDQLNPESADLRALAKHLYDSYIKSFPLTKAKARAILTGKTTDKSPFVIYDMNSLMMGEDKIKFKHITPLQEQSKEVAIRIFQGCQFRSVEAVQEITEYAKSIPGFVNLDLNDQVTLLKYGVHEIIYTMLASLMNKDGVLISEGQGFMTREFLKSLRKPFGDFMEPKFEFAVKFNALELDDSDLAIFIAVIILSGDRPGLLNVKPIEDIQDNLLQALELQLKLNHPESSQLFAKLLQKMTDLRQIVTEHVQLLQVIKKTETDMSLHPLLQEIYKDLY

CC(C)=CCOc1c2occc2cc2ccc(=O)oc12
active: [11] 3.76 µM
not listed: [19] | [20]
inactive: all other assays above

ClC=C(Cl)Cl
not listed: [13] | [15]
inactive: all other assays above

COC(=O)c1cncn1C(C)c1ccccc1 (stereo not drawn)
inactive: all assays above

CC1(C)[C@H](C=C(Cl)Cl)[C@@H]1C(=O)O[C@@H](C#N)c1cccc(Oc2ccccc2)c1
not listed: [7] | [11] | [13] | [14] | [15] | [18]
inactive: all other assays above

Cc1ccc2ccccc2c1
not listed: [4] | [14] | [20]
inactive: all other assays above

CC(=O)C(C)(C)C
not listed: [4] | [11] | [17]
inactive: all other assays above

IC(I)=C(I)I
active: [1] 7.7 µM | [2] 6.11 µM | [8] 9.69 µM | [9] 6.86 µM | [10] 15.4 µM | [12] 43.3 µM | [15] 9.77 µM | [16] 6.11 µM
inactive: [3] | [5] | [6] | [19]

Clc1cc(Cl)c(Cl)c(Cl)c1
not listed: [4] | [7] | [11]
inactive: all other assays above

CNP(=O)(OC)Oc1ccc(C(C)(C)C)cc1Cl (stereo not drawn)
active: [14] 43.6 µM | [20] 54.5 µM
not listed: [4] | [11] | [13] | [15]
inactive: all other assays above

Brc1ccc(Oc2ccccc2)cc1
not listed: [4] | [13] | [14] | [15]
inactive: all other assays above

O=C(CBr)c1ccccc1
active: [7] 54.8 µM
not listed: [4] | [15] | [17] | [18] | [20]
inactive: all other assays above

CCc1ccc(C(=O)NN(C(=O)c2cc(C)cc(C)c2)C(C)(C)C)cc1
active: [1] 1.54 µM | [10] 6.86 µM | [20] 61.1 µM
not listed: [4] | [12]
inactive: all other assays above

CCCN(CCCl)c1c([N+](=O)[O-])cc(C(F)(F)F)cc1[N+](=O)[O-]
not listed: [4] | [13]
inactive: all other assays above

CC(=O)[C@H]1CC[C@H]2[C@@H]3CC[C@H]4C[C@](C)(O)CC[C@]4(C)[C@H]3CC[C@]12C
not listed: [4] | [14] | [15] | [20]
inactive: all other assays above

O=C=Nc1ccc(Cl)cc1
active: [4] 3.47 µM [inhibitor] | [20] 43.3 µM
not listed: [7] | [8] | [11] | [13] | [18]
inactive: all other assays above

Clc1cccc(SC2CCNCC2)n1
active: [12] 29.8 µM
not listed: [4] | [13]
inactive: all other assays above

CCOC(=O)C(Cl)C(C)=O (stereo not drawn)
not listed: [4] | [14] | [15]
inactive: all other assays above

Cc1ccc(N)cc1C
active: [7] 49 µM
not listed: [4] | [11] | [14] | [15]
inactive: all other assays above

CCC(Cl)CCl (stereo not drawn)
not listed: [4]
inactive: all other assays above

C[N+](C)(C)CCCl
not listed: [6] | [13] | [14] | [15]
inactive: all other assays above

CCCC(=O)Cl
not listed: [4] | [14] | [15] | [20]
inactive: all other assays above

COP(=S)(OC)Oc1ccc([N+](=O)[O-])cc1Cl
active: [12] 61.1 µM
not listed: [4] | [10] | [11] | [19] | [20]
inactive: all other assays above

C=CC(=O)OCC(C)C
not listed: [4] | [13] | [14] | [18]
inactive: all other assays above

N#CCc1ccccc1
not listed: [4] | [18] | [20]
inactive: all other assays above

CS/C(C)=N/OC(=O)N(C)SN(C)C(=O)O/N=C(\C)SC
active: [1] 27.3 µM | [2] 27.3 µM
not listed: [4] | [14] | [18]
inactive: all other assays above

CCCCNP(N)(N)=S
not listed: [4] | [7] | [11] | [15]
inactive: all other assays above

ClCC(Br)CBr (stereo not drawn)
not listed: [4] | [11] | [13]
inactive: all other assays above

Cl/C=C\Cl
not listed: [4] | [8] | [13] | [14] | [18]
inactive: all other assays above

O=[N+]([O-])C(Br)(CO)CO
active: [1] 23.7 µM and 21.7 µM | [2] 23.7 µM and 24.3 µM | [10] 61.1 µM
not listed: [4] | [20]
inactive: all other assays above

ClCc1ccccc1
not listed: [4] | [11] | [14] | [18]
inactive: all other assays above

NNC(=O)c1cccnc1
not listed: [7] | [11] | [15]
inactive: all other assays above

O=[N+]([O-])c1ccccc1CCl
active: [13] 98.8 nM
not listed: [4] | [8] | [11] | [20]
inactive: all other assays above

CC(Cl)Cl
not listed: [7] | [14] | [20]
inactive: all other assays above

CC(=O)NC1CCSC1=O (stereo not drawn)
not listed: [4] | [11] | [15]
inactive: all other assays above

c1ccoc1
not listed: [4] | [7] | [11] | [13] | [14]
inactive: all other assays above
